Reference: paper PMC5540273 (PLoS ONE, 2017)

Columns and labels:
Conditions in all cases: concentration: 1 μM, replicates: in singlicate; n = 1
[1] = system: KIT
[2] = system: LATS1
[3] = system: LATS2
[4] = system: LCK
[5] = system: LIMK1
[6] = system: LIMK2
[7] = system: T1, LKB1
T1 construct: gene STK11

[8] = system: T2, LOK
T2 construct: gene STK10

[9] = system: LRRK2
[10] = system: LTK
[11] = system: LYN
[12] = system: T3, LZK
T3 construct: gene MAP3K13

[13] = system: MAK
[14] = system: MAP3K15
[15] = system: MAP3K1
[16] = system: MAP3K2
[17] = system: MAP3K3
[18] = system: MAP3K4
[19] = system: MAP4K2
[20] = system: MAP4K3
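Note: KINOMEscan kinase panel screen.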

Cc1cccc(-c2nc(Nc3ccc4[nH]ncc4c3)c3ccccc3n2)n1 [GW857175]
%Inh [1]: 3% | %Inh [2]: 1% | %Inh [3]: 50% | %Inh [4]: 10% | %Inh [5]: 6% | %Inh [6]: 2% | %Inh [7]: 14% | %Inh [8]: 19% | %Inh [9]: 15% | %Inh [10]: 0% | %Inh [11]: 17% | %Inh [12]: 10% | %Inh [13]: 0% | %Inh [14]: 0% | %Inh [15]: 38% | %Inh [16]: 36% | %Inh [17]: 0% | %Inh [18]: 14% | %Inh [19]: 39% | %Inh [20]: 0%

CC(=O)Nc1nc2cnc(Nc3cc(NC(=O)c4cccc(CCC#N)c4)ccc3C)nc2s1
%Inh [1]: 99.7% | %Inh [2]: 21% | %Inh [3]: 29% | %Inh [4]: 27% | %Inh [5]: 0% | %Inh [6]: 0% | %Inh [7]: 0% | %Inh [8]: 0% | %Inh [9]: 0% | %Inh [10]: 0% | %Inh [11]: 25% | %Inh [12]: 24% | %Inh [13]: 0% | %Inh [14]: 8% | %Inh [15]: 0% | %Inh [16]: 0% | %Inh [17]: 20% | %Inh [18]: 0% | %Inh [19]: 0% | %Inh [20]: 0%

COc1cc2ncn(-c3cc(OCC4CCCO4)c(C(N)=O)s3)c2cc1OC (stereo not shown) [GSK204607]
%Inh [1]: 16% | %Inh [2]: 0% | %Inh [3]: 10% | %Inh [4]: 7% | %Inh [5]: 0% | %Inh [6]: 16% | %Inh [7]: 0% | %Inh [8]: 96.9% | %Inh [9]: 0% | %Inh [10]: 11% | %Inh [11]: 0% | %Inh [12]: 0% | %Inh [13]: 9% | %Inh [14]: 0% | %Inh [15]: 50% | %Inh [16]: 0% | %Inh [17]: 0% | %Inh [18]: 0% | %Inh [19]: 0% | %Inh [20]: 70%

Cc1ccc(-c2cc(-c3c[nH]nc3-c3ccccn3)ccn2)cc1 [GW684088]
%Inh [1]: 23% | %Inh [2]: 0% | %Inh [3]: 6% | %Inh [4]: 7% | %Inh [5]: 0% | %Inh [6]: 17% | %Inh [7]: 12% | %Inh [8]: 0% | %Inh [9]: 0% | %Inh [10]: 0% | %Inh [11]: 1% | %Inh [12]: 44% | %Inh [13]: 0% | %Inh [14]: 0% | %Inh [15]: 9% | %Inh [16]: 0% | %Inh [17]: 0% | %Inh [18]: 4% | %Inh [19]: 0% | %Inh [20]: 0%

Cc1cccc(-c2nc(Nc3cccc(C(N)=O)c3)c3ccccc3n2)n1 [GW876019]
%Inh [1]: 0% | %Inh [2]: 8% | %Inh [3]: 0% | %Inh [4]: 20% | %Inh [5]: 0% | %Inh [6]: 9% | %Inh [7]: 0% | %Inh [8]: 21% | %Inh [9]: 73% | %Inh [10]: 40% | %Inh [11]: 0% | %Inh [12]: 0% | %Inh [13]: 0% | %Inh [14]: 0% | %Inh [15]: 3% | %Inh [16]: 0% | %Inh [17]: 26% | %Inh [18]: 0% | %Inh [19]: 0% | %Inh [20]: 0%

Cc1cccc(-c2cc(Nc3ccncc3)c3ccccc3n2)n1 [GSK223675]
%Inh [1]: 19% | %Inh [2]: 0% | %Inh [3]: 22% | %Inh [4]: 9% | %Inh [5]: 0% | %Inh [6]: 0% | %Inh [7]: 7% | %Inh [8]: 0% | %Inh [9]: 0% | %Inh [10]: 0% | %Inh [11]: 0% | %Inh [12]: 0% | %Inh [13]: 22% | %Inh [14]: 0% | %Inh [15]: 5% | %Inh [16]: 0% | %Inh [17]: 0% | %Inh [18]: 21% | %Inh [19]: 0% | %Inh [20]: 0%

Cc1c(O)cccc1Nc1ccnc2ccc(C(F)(F)F)cc12.Cl [GW466413]
%Inh [1]: 17% | %Inh [2]: 0% | %Inh [3]: 0% | %Inh [4]: 73% | %Inh [5]: 0% | %Inh [6]: 0% | %Inh [7]: 0% | %Inh [8]: 0% | %Inh [9]: 58% | %Inh [10]: 28% | %Inh [11]: 0% | %Inh [12]: 14% | %Inh [13]: 0% | %Inh [14]: 0% | %Inh [15]: 2% | %Inh [16]: 22% | %Inh [17]: 47% | %Inh [18]: 0% | %Inh [19]: 0% | %Inh [20]: 0%

CC(C)(C)c1ccc(C(=O)Nc2cn3cc(-c4cccnc4)ccc3n2)cc1
%Inh [1]: 91.5% | %Inh [2]: 23% | %Inh [3]: 10% | %Inh [4]: 8% | %Inh [5]: 16% | %Inh [6]: 20% | %Inh [7]: 24% | %Inh [8]: 79% | %Inh [9]: 0% | %Inh [10]: 19% | %Inh [11]: 16% | %Inh [12]: 0% | %Inh [13]: 46% | %Inh [14]: 46% | %Inh [15]: 1% | %Inh [16]: 9% | %Inh [17]: 26% | %Inh [18]: 17% | %Inh [19]: 0% | %Inh [20]: 5%

O=C(Nc1ccccc1)Nc1cccc(Oc2ccc3nccn3n2)c1
%Inh [1]: 100% | %Inh [2]: 0% | %Inh [3]: 30% | %Inh [4]: 33% | %Inh [5]: 0% | %Inh [6]: 0% | %Inh [7]: 24% | %Inh [8]: 18% | %Inh [9]: 0% | %Inh [10]: 0% | %Inh [11]: 0% | %Inh [12]: 0% | %Inh [13]: 27% | %Inh [14]: 0% | %Inh [15]: 0% | %Inh [16]: 0% | %Inh [17]: 0% | %Inh [18]: 4% | %Inh [19]: 0% | %Inh [20]: 9%

Clc1cc(Cl)cc(Nc2ccnc(Nc3cc(Cl)cc(Cl)c3)n2)c1 [GSK175726]
%Inh [1]: 40% | %Inh [2]: 0% | %Inh [3]: 17% | %Inh [4]: 27% | %Inh [5]: 10% | %Inh [6]: 31% | %Inh [7]: 14% | %Inh [8]: 0% | %Inh [9]: 0% | %Inh [10]: 0% | %Inh [11]: 23% | %Inh [12]: 0% | %Inh [13]: 25% | %Inh [14]: 0% | %Inh [15]: 0% | %Inh [16]: 0% | %Inh [17]: 0% | %Inh [18]: 0% | %Inh [19]: 0% | %Inh [20]: 0%

Cc1cccc(-c2nc(Nc3ccncc3)c3ccccc3n2)n1 [GW855857]
%Inh [1]: 10% | %Inh [2]: 3% | %Inh [3]: 0% | %Inh [4]: 9% | %Inh [5]: 12% | %Inh [6]: 5% | %Inh [7]: 18% | %Inh [8]: 37% | %Inh [9]: 0% | %Inh [10]: 21% | %Inh [11]: 0% | %Inh [12]: 0% | %Inh [13]: 0% | %Inh [14]: 0% | %Inh [15]: 0% | %Inh [16]: 0% | %Inh [17]: 0% | %Inh [18]: 16% | %Inh [19]: 0% | %Inh [20]: 0%
